Measurements as given in PubChem BioAssay AID1246 (Columbia University Molecular Screening Center, 2008).
Among all 120,000 compounds or so, about 840 (0.7%) were called active. The entries come from a sample that favours actives as a whole. Values without a mark were called inactive.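 How the source made its calls: active means inhibition above the batch mean plus 3 SD, and confirmed as a hit on visual image review (cut at about 43% in these data); inconclusive means passes the inhibition cutoff but fails visual image review; inactive means the rest.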

Assay: E-selectin induction blockers in HUVEC – imaging, immunofluorescence, high content, primary screen (AID 1246);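 further: 0% = TNF-stimulated DMSO wells and 100% = unstimulated control wells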
Conditions: HUVEC TNFa-induced E-selectin immunofluorescence, at 2 µM, stronger effect = higher value

Structure (SMILES)	inhibition
O=C1/C(=C\c2ccccc2Cl)SC(=S)N1CCC(=O)N1CCCc2ccccc21	-3.4%
O=c1cc(O)c(-c2cccc(C(F)(F)F)c2)c(Cl)[nH]1	14.3%
O=C(/C=C/c1ccccc1Cl)Nc1ccc(S(=O)(=O)Nc2ncccn2)cc1	-13.4%
Cc1cc(N2CCN(C)CC2)nc2ccc(NC(=S)N3CCOCC3)cc12	19.6%
Cc1ccc(SCC(=O)NC(=O)NCc2ccco2)c(C)c1	76% (active)
CCCCSc1nnc(-c2ccc(NC(=O)CC)cc2)n1C	1.71%
Cc1ccc(C(=O)NC(=S)Nc2ccc(N3CCOCC3)cc2)cc1	2.01%
CC(=O)Oc1cccc(N2C(=O)CC(Nc3ccc(N4CCOCC4)cc3)C2=O)c1 (stereo not given)	-16.6%
CCCCN(C(=O)/C=C/c1ccco1)c1c(N)n(CC(C)C)c(=O)[nH]c1=O	7.93%
CCN(CCCNC(=O)CCn1c(=O)[nH]c2ccsc2c1=O)c1ccccc1	-8.13%
O=C(O)CCn1c(SCc2cc(=O)n3ccccc3n2)nc2ccsc2c1=O	7.79%
COCCN(C(=O)CCC(=O)Nc1nccs1)C(C(=O)NC(C)(C)C)c1ccc(Cl)cc1 (stereo not given)	19.2%
COc1ccc(C2CC(=O)n3c(nc4ccccc43)S2)cc1OC (stereo not given)	-0.21%
COCc1cc(C(C)=O)ccc1OC	-4.6%
CN(C)CC(C)(C)CNC(=O)c1cc(Br)cc(Br)c1O	0.11%
CCc1ccc(NC(=O)Cn2nc(C)c([N+](=O)[O-])c2C)cc1	24.3%
COc1ccc(Cn2c(=O)cc(C)[nH]c2=S)cc1	5.51%
CCOC(=O)c1nc(C)n(-c2ccc(Cl)cc2Cl)n1	-32.4%
O=C1CCC(=O)N1c1ccc(NCCc2ccccc2F)c([N+](=O)[O-])c1	-8.93%
CNC(=O)COC(=O)c1cc(-c2ccc(OC)cc2)nc2ccccc12	-50.4%
CC(=O)c1ccc2c(ccc3ccccc32)c1	22.7%
CCC(C)CN1CCC(CO)(Cc2ccccc2Cl)CC1 (stereo not given)	-16.5%
CCn1c(SC)nc(O)c(C(c2ccc(OC)c(O)c2)c2c(O)nc(SC)n(CC)c2=O)c1=O	-24.8%
O=C(CCC(=O)Nc1ccccc1)N/N=C/c1ccccc1F	-1.59%
CC(=O)N1CCN(S(=O)(=O)c2c(F)cc(F)c(Cl)c2F)CC1	-26.7%

Structure (SMILES)	inhibition
CCOC(=O)N1CCN(CCC(=O)Nc2cc(OC)ccc2OC)CC1	-40.9%
Cn1c(=O)cc(OCCCC(=O)N2CCN(Cc3ccc4c(c3)OCO4)CC2)c2ccccc21	52.1% (active)
Cc1cc(C)c(C#N)c(SCC(=O)Nc2ccccc2)n1	-29.3%
O=C(CCSc1ccccc1)N1CCN(c2ccccc2F)CC1	-7.82%
COc1cccc(OCC(=O)NNC(=O)c2cnccn2)c1	-0.48%
Cc1ccc(C(=O)N/C(=C\c2cccs2)C(=O)NCCc2ccccn2)cc1C	-0.32%
COc1cccc(C(=O)N2CCCC(CCC(=O)NCc3ccc(F)c(F)c3)C2)c1 (stereo not given)	-27.8%
CCOC(=O)c1sc(=NC(=O)/C=C/c2cccs2)n(C)c1C	-26.1%
Cc1nccn1CCCNC(=O)CC1C(=O)NCCN1Cc1ccc(Cl)c(F)c1 (stereo not given)	-5.16%
CCCCC(CC)CNC(=O)C(=O)C1C(=O)Nc2ccccc21 (stereo not given)	-10.1%
Cc1nc(-c2ccc(Cl)cc2)sc1C(=O)CBr	24.5%
C=CCn1c(=O)c2ccccc2n2c(SCC(=O)N3CCCc4ccccc43)nnc12	80.1% (active)
CC(=O)Nc1ccc(C(=O)OCC(=O)Nc2ccc([N+](=O)[O-])cc2C(F)(F)F)cc1	-7.06%
Nc1ccc(S(=O)(=O)Nc2nccc(/C=C/c3ccc(Br)s3)n2)cc1	11.1%
Cc1occc1C(=O)N1CCCc2ccccc21	19.4%
COc1ccc(-c2cc(C(F)(F)F)nc(NCc3cccnc3)n2)cc1	6.81%
Cc1ccc(OCC(=O)Nc2ccc(S(=O)(=O)Nc3ccccn3)cc2)cc1	-18.7%
CCN1C(=O)/C(=c2\s/c(=C3\Sc4ccccc4N3C)c(=O)n2C)N(C)C1=S	-4.14%
O=C(CCCN1C(=O)c2cccc3cccc(c23)C1=O)N1CCN(Cc2ccc3c(c2)OCO3)CC1	-25.6%
COc1cc(C=O)c(Br)cc1OCC(=O)NCc1ccccc1	-19%
CC(=O)Nc1nc(N(C)C)nc(N(C)C)n1	13.8%
Cn1cc(-c2ccccc2)cc(C#N)c1=O	3.87%
COc1ccc(NC(=O)c2c(C)oc3c2CCCC3)cc1	60.9% (active)
CCc1nnc(NC(=O)CCCSc2nc3ccccc3[nH]2)s1	-35.3%
CCc1ccccc1NC(=S)N(CCN1CCCCCC1)Cc1ccco1	-12.7%

Structure (SMILES)	inhibition
Cc1cc(C)n2nc(SCC(N)=O)nc2n1	-29.9%
CCCOc1ccc(C(=O)NCCc2ccccc2)cc1	-42.2%
N#CC1=C(N)Oc2[nH]c(=S)[nH]c(=O)c2C12C(=O)Nc1ccccc12 (stereo not given)	-26.7%
Cc1cc(C)nc(/N=C2\NC(=O)CC(C(=O)O)N2c2ccc(Cl)cc2Cl)n1 (stereo not given)	48.5% (active)
C=CCN(CC=C)CCOc1ccccc1[N+](=O)[O-]	-5.8%
CCc1cc2c(NC3CCCC3)ncnc2s1	-4.12%
CCN(CC)S(=O)(=O)c1ccc(N(C)CCc2ccc(OC)c(OC)c2)nc1	0.93%
N/C(Cc1ccc([N+](=O)[O-])cc1)=N\OC(=O)COc1ccc2ccccc2c1	62.5% (active)
CC1CCCN(CC(O)COc2ccc3c(c2)OCO3)C1 (stereo not given)	11.9%
CC(=O)Oc1cccc(N2C(=O)C3CC=C(Cl)CC3C2=O)c1 (stereo not given)	64.7% (active)
CCN(CC)c1ccc2c(Nc3ccccc3)c(C=O)c(=O)oc2c1	-20.2%
CC1COc2ccccc2N1S(=O)(=O)c1ccccc1 (stereo not given)	10%
COC(=O)c1ccc(NCC(=O)N2CCCCCC2)cc1	7.57%
CCN(CC)CCNC(=O)c1ccc(NC(=O)c2c(F)cccc2Cl)cc1	-1.94%
Clc1ccc(CN2CCN(/N=C/c3cccnc3)CC2)cc1	-6.01%
CCOc1cc(-c2nc3cc(C)ccn3c2NCC2CCCO2)ccc1O (stereo not given)	-1.41%
CCOC(=O)C(C)n1cnc2sc(C)c(C)c2c1=O (stereo not given)	23.1%
O=S(=O)(NCCNS(=O)(=O)c1ccccc1)c1ccccc1	-9.47%
OCCNCCCCOc1ccccc1F	-13.2%
Oc1ccc(-c2nncn2-c2ccccc2)cc1	-13.7%
COc1ccc(NC(=O)c2ccc(OC)cc2)cc1	-30.5%
Cc1cccc(NC(=O)CN2C(=O)CNC2=O)c1	-1.87%
Cc1ccc(CSc2nc3[nH]ncc3c(=O)[nH]2)cc1	16%
COc1ccc(F)c(-c2nc(CN3CCC(c4ccccc4)CC3)c(C)o2)c1	-28.7%
CCCC(C)C(=O)NCc1ccncc1 (stereo not given)	0.76%

Structure (SMILES)	inhibition
Cc1c(Br)c([N+](=O)[O-])nn1CC(=O)N1CCN(Cc2ccccc2)CC1	8.51%
COc1ccc(Cc2nnc(NC(=O)Cc3cccs3)s2)cc1	83.6% (active)
O=S(=O)(/N=C(/Nc1ccccc1)c1ccccc1)c1cccs1	68.3% (active)
O=C(Nc1ccnc(-c2ccncc2)n1)c1cccs1	-27.2%
CC(C)C(c1nnnn1CCc1ccccc1)N1CCN(C(=O)c2ccco2)CC1 (stereo not given)	20.3%
CN(C)S(=O)(=O)c1cc(NC(=O)CN2C(=O)NC3(CCCc4ccccc43)C2=O)ccc1Cl (stereo not given)	67.1% (active)
Cn1c(SCC(=O)Nc2cccc(NC(=O)c3cccs3)c2)nnc1-c1ccncc1	26.7%
O=C(CSc1nnc(-c2ccco2)n1Cc1ccccc1)NC(=O)NCc1ccco1	-1.5%
Cc1cccc(C)c1NC(=O)C1CCCN1C(=O)OC(C)(C)C (stereo not given)	-33.1%
CCCNc1ncnc2sc(C)c(C)c12	99.7% (active)
COc1ccc2c(c1OC)C(=O)OC2c1c(O)nc(SC)n(-c2ccccc2)c1=O (stereo not given)	95% (active)
COC(=O)C(=Nc1ccccc1)/C(C(=O)C(=O)N(C)c1ccccc1)=C(\O)c1ccc(Cl)cc1	-20.7%
COCCNC(=O)CN(C(=O)CCC(=O)Nc1cc(C)on1)c1ccc(C)cc1C	-15.2%
COc1ccccc1CCNC(=O)CSc1nnc2ccc(-c3cccnc3)nn12	23.9%
CCCNC(=S)N1CCCC(c2nc3ccccc3[nH]2)C1 (stereo not given)	-49%
CCN(CC)CCNS(=O)(=O)c1ccc(/C=C/C(=O)O)cc1	85.3% (active)
CCCS(=O)(=O)N1CCC(CCOc2ccccc2)(C(=O)OCC)CC1	-12.3%
O=C(O)c1ccc(NC(=O)c2cccs2)cc1	-5.04%
Cc1cc(C)n2nc(C(=O)N(C)C(c3ccccc3)c3ccccc3)nc2n1	45.1% (active)
Cc1cc(C)n(Cc2cnc(N3CCOCC3)s2)n1	1.48%
Cc1ccc(-n2c(C)cc(C(=O)CN3C(=O)C(=O)N(C4CCCC4)C3=O)c2C)cc1	-16.5%
COCCNC(=O)/C(C#N)=C/c1nc(N(C)C)n(-c2ccc(F)cc2)c1Cl	6.3%
Cc1cc(Cl)ccc1N1C(=O)CC(SCCC(=O)O)C1=O (stereo not given)	-14%
O=C1CCCc2c1[nH]c1ccc(Br)cc21	71.4% (active)
COc1ccc(-n2nnnc2SCC(=O)NCc2cccs2)cc1	12.9%
